Rows were chosen to be rich in hits. Some 0.81% of all compounds tested hit in one or more screens of this group.
COUP-TFII inh = NR2F2 transcriptional activity inhibitors, primary screen, cell-based, luciferase reporter, HEK293T, luminescence. HEK293T NGFI-A luciferase reporter. inhibition, % at 8.6 µM. actives 0.7% (n = 370,000). COUP transcription factor 2 (Homo sapiens), P24468;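 active = inhibition above a per-plate cutoff, mean inhibition of test wells between control levels plus 3 SD, cut at about 38% in these data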;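 also: cells cotransfected with COUP-TFII expression vector driving the NGFI-A reporter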
Target sequence (P24468 whole entry, looked up): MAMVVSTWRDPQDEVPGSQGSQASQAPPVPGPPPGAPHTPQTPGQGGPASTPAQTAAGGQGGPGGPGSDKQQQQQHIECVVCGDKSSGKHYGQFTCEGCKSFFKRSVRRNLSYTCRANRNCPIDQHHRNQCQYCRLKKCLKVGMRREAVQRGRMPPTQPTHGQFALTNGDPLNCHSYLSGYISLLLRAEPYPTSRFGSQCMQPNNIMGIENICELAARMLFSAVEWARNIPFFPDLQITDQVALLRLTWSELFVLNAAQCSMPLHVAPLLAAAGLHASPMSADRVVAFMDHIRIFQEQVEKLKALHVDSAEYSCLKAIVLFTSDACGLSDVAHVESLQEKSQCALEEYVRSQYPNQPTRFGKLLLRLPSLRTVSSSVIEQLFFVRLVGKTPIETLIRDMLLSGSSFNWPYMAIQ
SRC1 inh = SRC1 coactivator transcriptional activity inhibitors, primary screen, cell-based, luminescence. HEK293 GAL4-SRC1 luciferase reporter. Nuclear receptor coactivator 1 (Homo sapiens), Q15788. actives 0.12% (n = 360,000). inhibition, % at 3.6 µM;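 active = inhibition above the campaign mean plus 3 SD, with each screening campaign given its own cutoff, cut at about 60% in these data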
SRC2 inh = inhibition of GAL4-SRC2 driven luciferase reporter, primary screen, SRC2 inhibitor project, cell-based, luminescence; HEK293 GAL4-SRC2 luciferase reporter; inhibition, % at 9 µM; actives 0.17% (n = 370,000); AID 651957, 2012;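 active = inhibition above the mean inhibition of all tested compounds plus 3 SD, set per campaign, cut at about 52% in these data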
NCOA3 inh = SRC3 coactivator transcriptional activity inhibitors, primary screen, cell-based, luminescence | Nuclear receptor coactivator 3 (Homo sapiens), Q9Y6Q9 | HEK293 GAL4-SRC3 luciferase reporter | inhibition, % at 3.6 µM | actives 0.17% (n = 360,000);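 active = inhibition above a per-campaign cutoff, the mean of all compounds plus 3 SD, cut at about 60% in these data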;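 also: higher means less SRC3-driven luciferase light from the GAL4 reporter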
NR5A2 inv ag = LRH-1 (NR5A2) inverse agonists, primary screen, cell-based, luminescence, HEK293T, StAR-luciferase reporter; inhibition, % at 3.6 µM; actives 0.13% (n = 360,000); AID 602396, 2012; Nuclear receptor subfamily 5 group A member 2 (Homo sapiens), O00482; LRH-1 transfected, 24 h;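 active = inhibition above the mean inhibition of all tested compounds plus 3 SD, cut at about 73% in these data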
Gal4-VP16 ctr = Gal4-VP16 luciferase reporter inhibitors, counter-screen for COUP-TFII antagonist project, cell-based, luminescence, HEK293 | shares compounds with COUP-TFII inh | inhibition, % at 8.5 µM | actives 25% (n = 2,500); in the data active = inhibition above about 13%
NR2F2 inh conf = NR2F2 transcriptional activity inhibitors, confirmation, cell-based, luciferase reporter, HEK293, triplicate. shares compounds with COUP-TFII inh. HEK293 NGFI-A luciferase reporter, luminescence. inhibition, % at 8.5 µM. actives 45% (n = 2,500). AID 687008, 2013;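 active = mean inhibition over three repeats above a set limit taken from the earlier primary screen, cut at about 38% in these data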
Each line names hits and unclear results; the compound was inactive in the other large screens (follow-up assays come after a bar, where shown); ! = not confirmed by another sample.

C(=NN1CCCCCC1)c1ccc2ccccc2n1	COUP-TFII inh 95, SRC1 inh 88, SRC2 inh 84, NCOA3 inh 90, NR5A2 inv ag 91 | Gal4-VP16 ctr 89 | NR2F2 inh conf 104
CCOC(=O)c1cc2c(=O)n3cccc(C)c3nc2n(CC2CCCO2)c1=NC(C)=O (centres undefined)	COUP-TFII inh 73.5! | Gal4-VP16 ctr inactive | NR2F2 inh conf inactive
Cc1nn(-c2ccccc2Cl)c(Cl)c1/C=N/Nc1nc2ccccc2s1	COUP-TFII inh 86, SRC1 inh 67, SRC2 inh 81, NCOA3 inh 79 | Gal4-VP16 ctr 88 | NR2F2 inh conf 102
COC(=O)C1CCN(C(=O)C2CC(=O)N(c3ccc(OC)cc3)C2c2ccc(OC)cc2)CC1 (centres undefined)	none (no result: SRC1 inh, NCOA3 inh, NR5A2 inv ag)
Cc1nc2ccccc2n1Cc1ccc(Br)cc1	COUP-TFII inh 58 | Gal4-VP16 ctr inactive | NR2F2 inh conf 50
CN1C2=N[C@@H](c3ccc4ccccc4c3)CC(=O)N2/C(=C\c2ccccc2)[C@H]1c1ccccc1	none (no result: SRC1 inh, SRC2 inh, NCOA3 inh, NR5A2 inv ag)
COc1ccc(CN2C[C@]3(C=C4CCCCC4n4c(=O)n(-c5ccccc5)c(=O)n43)N=C2NC(=O)c2ccccc2)c(OC)c1 (some centres undefined)	none (no result: SRC1 inh, NCOA3 inh, NR5A2 inv ag)
CC1CCN(C(=O)c2ccc3c(c2NCCO)C(=O)c2ccccc2C3=O)CC1	none
Cc1ccc(C(=O)N/N=C\c2ccc([N+](=O)[O-])s2)cn1	COUP-TFII inh 40 | Gal4-VP16 ctr 31 | NR2F2 inh conf inactive
Cc1ccc(CN2CCCCC(NC(=O)Nc3cccc(F)c3)C2=O)cc1 (centres undefined)	none (no result: SRC1 inh, NCOA3 inh, NR5A2 inv ag)
CC(C)Oc1ncnc2c1[nH]c1ccccc12	COUP-TFII inh 38 | Gal4-VP16 ctr inactive | NR2F2 inh conf inactive
COCCN1C(=O)C2=C(C1=O)C1N(C)c3ccccc3[C@@]13C[C@@H](CO)N(C(=O)CCC(=O)OC)C3=N2 (some centres undefined)	none (no result: SRC1 inh, NCOA3 inh, NR5A2 inv ag)
CC(C)OC(=O)CCCCCN1C(=O)CSC1=S	none
O=S1(=O)c2c(cccc2N2CCC[C@H]2CO)O[C@H]2CCN1C2	none (no result: SRC1 inh, NCOA3 inh, NR5A2 inv ag)
Cc1cc(Oc2ccc(N)cn2)cc(C)c1Cl	COUP-TFII inh 38 | Gal4-VP16 ctr inactive | NR2F2 inh conf inactive
CCCCNC(=O)OCCCN1CCC2(CCC(c3ccccc3)CC2)C1=O (centres undefined)	none (no result: SRC1 inh, NCOA3 inh, NR5A2 inv ag)
CCOc1ccc(NC(=O)c2ccc(CN3CCc4ccccc4C3)cc2)cc1	COUP-TFII inh 48 | Gal4-VP16 ctr inactive | NR2F2 inh conf 41
C[C@@H]1NC(=O)[C@H]2C[C@@]3(c4ccccc4)c4ccccc4N[C@H]3N2C1=O	none (no result: SRC1 inh, NCOA3 inh, NR5A2 inv ag)
Cc1cccc(-n2ncc3c(N(C)C4CCCCC4)ncnc32)c1	COUP-TFII inh 87, SRC1 inh 81, SRC2 inh 62, NCOA3 inh 81, NR5A2 inv ag 77 | Gal4-VP16 ctr 49 | NR2F2 inh conf 92
CCn1c(COc2c(C)cccc2C)nnc1SCC(=O)N1CCN(c2ccccc2)CC1	none
COc1ccc(-c2cc(C(=O)Nc3cccc(O)c3)no2)cc1	COUP-TFII inh 50 | Gal4-VP16 ctr inactive | NR2F2 inh conf inactive
CCCCCCn1c(NCC)nc2c1c(=O)n(C)c(=O)n2C	COUP-TFII inh 57 | Gal4-VP16 ctr inactive | NR2F2 inh conf 49
O=C(c1cc2c(s1)-c1ccccc1S(=O)(=O)C2)N1CCN(Cc2ccccc2)CC1	COUP-TFII inh 39 | Gal4-VP16 ctr inactive | NR2F2 inh conf inactive
COC(=O)[C@]12C[C@H](CC(=O)N3CCSCC3)C(=O)N(Cc3ccco3)C1=C[C@H](COCc1ccccc1)O[C@@H]2C	none (no result: SRC1 inh, NCOA3 inh, NR5A2 inv ag)
O=C(C1CC1)N1CCC(c2nc(-c3ccc(S(=O)(=O)NCC4CCCO4)cc3)no2)CC1 (centres undefined)	COUP-TFII inh 45 | Gal4-VP16 ctr inactive | NR2F2 inh conf inactive
c1ccc2[nH]c(N3CCOCC3)nc2c1	none
O=S(=O)(c1cccc2cccnc12)N1CCC(c2cn3ccccc3n2)CC1	none (no result: SRC1 inh, NCOA3 inh, NR5A2 inv ag)
O=C(COc1ccc(Cl)cc1Cl)Nc1ccccn1	COUP-TFII inh 89.4, SRC1 inh 62.5, SRC2 inh 82.1 | Gal4-VP16 ctr 63.9 | NR2F2 inh conf 82.2
Cc1ccc(-c2nc(-c3ccccn3)no2)cc1	COUP-TFII inh 71.8, SRC2 inh 74.9 | Gal4-VP16 ctr 60.3 | NR2F2 inh conf 78.5
Cc1[nH]c2ccccc2c1CC(=O)Nc1ccc(Oc2cccnc2)cc1	none (no result: SRC1 inh, NCOA3 inh, NR5A2 inv ag)
CCCCCCCCCCCCCCCC[n+]1cccc(C(=O)N(CC)CC)c1	none
O=[N+]([O-])c1cccc2[nH]c(CNc3nc(N4CCOCC4)nc4c3ncn4-c3ccsc3)nc12	COUP-TFII inh 67 (no result: SRC1 inh, SRC2 inh, NCOA3 inh, NR5A2 inv ag) | Gal4-VP16 ctr 25 | NR2F2 inh conf 41
Cc1ccc(-c2cc(N)n[nH]2)cc1	none
CCc1ccc(OCC(=O)Nc2ccncc2)cc1	none
O=C(NCc1ccccc1)c1ccc(CO)cc1	none (no result: SRC1 inh, NCOA3 inh, NR5A2 inv ag)
CCOC(=O)c1csc(NC(=O)C2CCCN(S(=O)(=O)c3ccccc3)C2)n1 (centres undefined)	none (no result: SRC1 inh, NCOA3 inh, NR5A2 inv ag)
CC1(C(=O)NCc2cccnc2)Cc2c(-c3cccc(C(F)(F)F)c3)ccnc2O1 (centres undefined)	COUP-TFII inh 38.6 | Gal4-VP16 ctr inactive | NR2F2 inh conf inactive
CCCCc1nnn2c1C1c3cc(Br)ccc3CCN1C(=O)C2 (centres undefined)	none (no result: SRC1 inh, NCOA3 inh, NR5A2 inv ag)
Cc1nn(-c2ccccc2)c(C)c1/C=N\N1CCN(Cc2ccccc2Cl)CC1	none (no result: SRC1 inh, NCOA3 inh, NR5A2 inv ag)
Cc1c(C)c2ccc(OCC(=O)Nc3ccccn3)c(C)c2oc1=O	COUP-TFII inh 77.9, SRC1 inh 74.1, SRC2 inh 68.7, NCOA3 inh 80.8, NR5A2 inv ag 76.5 | Gal4-VP16 ctr 82.3 | NR2F2 inh conf 98.0
CCN(CC)S(=O)(=O)c1ccc(NC(=O)Nc2cccc(C(F)(F)F)c2)cc1	COUP-TFII inh 75 | Gal4-VP16 ctr inactive | NR2F2 inh conf inactive
COc1ccc(CCNC(=O)C2CCCN(Cc3nc(-c4ccccc4C)oc3C)C2)cc1OC (centres undefined)	none
CC(C)(C)c1ccc(C(=O)NC(=S)Nc2nc3c(s2)CCCC3)cc1	COUP-TFII inh 49 | Gal4-VP16 ctr inactive | NR2F2 inh conf inactive
COc1ccc(OCC(=O)Nc2ccc(N3CCN(C(=O)c4ccccc4)CC3)c(Cl)c2)cc1	COUP-TFII inh 59 | Gal4-VP16 ctr inactive | NR2F2 inh conf inactive
COc1ccc2c(c1)C[C@@H]1CC(C)(C)CN1S2(=O)=O	none (no result: SRC1 inh, SRC2 inh, NCOA3 inh, NR5A2 inv ag)

Source: PubChem BioAssay
